The record followed here is ChEMBL document CHEMBL1961873, “Compounds: GSK PKIS; Assays: Nanosyn kinase panel” (2012).

Where “and” joins values, the source holds several entries; their conditions need not be identical. Equal entries are not always repeated.

Assay [1] addresses Glycogen synthase kinase-3 beta (Homo sapiens) (UniProt P49841). As to conditions: at 1 µM.
Assay [2] addresses Homeodomain-interacting protein kinase 1 (Homo sapiens) (UniProt Q86Z02). The following applies: at 0.1 µM.
Assay [3] shares this target. As to conditions: at 1 µM.
The target of assay [4] is T1, Homeodomain-interacting protein kinase 4 (Homo sapiens) (UniProt Q8NE63).
T1 sequence (whole entry): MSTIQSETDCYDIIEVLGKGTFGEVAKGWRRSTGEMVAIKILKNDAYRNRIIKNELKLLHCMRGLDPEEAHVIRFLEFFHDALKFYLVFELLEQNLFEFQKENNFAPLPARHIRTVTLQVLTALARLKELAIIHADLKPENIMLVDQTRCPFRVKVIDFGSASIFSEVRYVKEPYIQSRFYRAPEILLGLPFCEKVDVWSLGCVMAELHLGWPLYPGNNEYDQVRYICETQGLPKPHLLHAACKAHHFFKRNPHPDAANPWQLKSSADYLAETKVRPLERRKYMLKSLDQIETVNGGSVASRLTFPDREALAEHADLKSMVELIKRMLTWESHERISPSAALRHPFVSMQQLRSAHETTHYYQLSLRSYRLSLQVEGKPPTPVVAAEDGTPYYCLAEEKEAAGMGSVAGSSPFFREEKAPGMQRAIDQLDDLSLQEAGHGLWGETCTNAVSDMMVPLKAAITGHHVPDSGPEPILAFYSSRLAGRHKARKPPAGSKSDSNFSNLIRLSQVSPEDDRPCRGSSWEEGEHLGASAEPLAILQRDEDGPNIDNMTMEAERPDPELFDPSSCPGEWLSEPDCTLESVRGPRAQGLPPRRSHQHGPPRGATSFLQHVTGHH
As to conditions: at 0.1 µM.

Assay [5] concerns the target T1, Homeodomain-interacting protein kinase 4 (Homo sapiens). As to conditions: at 1 µM.
For assay [6], the target named is Mitogen-activated protein kinase 9 (Homo sapiens) (UniProt P45984). The following applies: at 0.1 µM.
Sequence of Mitogen-activated protein kinase 9 (Homo sapiens) (P45984 whole entry, looked up): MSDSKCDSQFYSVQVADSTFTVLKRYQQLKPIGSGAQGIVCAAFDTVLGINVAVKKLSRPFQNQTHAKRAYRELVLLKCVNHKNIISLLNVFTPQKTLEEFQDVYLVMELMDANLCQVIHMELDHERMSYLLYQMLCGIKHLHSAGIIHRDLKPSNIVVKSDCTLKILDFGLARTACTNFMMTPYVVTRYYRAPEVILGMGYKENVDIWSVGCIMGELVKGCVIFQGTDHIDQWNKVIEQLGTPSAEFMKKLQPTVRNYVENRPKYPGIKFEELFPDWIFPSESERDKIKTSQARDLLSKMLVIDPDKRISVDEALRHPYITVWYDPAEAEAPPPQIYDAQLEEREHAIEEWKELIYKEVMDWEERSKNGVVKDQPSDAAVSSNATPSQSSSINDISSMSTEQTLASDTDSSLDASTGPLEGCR
Assay [7] shares this target. The following applies: at 1 µM.
For assay [8], the target named is Mitogen-activated protein kinase 1 (Homo sapiens) (UniProt P28482). As to conditions: at 0.1 µM.
Sequence of Mitogen-activated protein kinase 1 (Homo sapiens) (P28482 whole entry): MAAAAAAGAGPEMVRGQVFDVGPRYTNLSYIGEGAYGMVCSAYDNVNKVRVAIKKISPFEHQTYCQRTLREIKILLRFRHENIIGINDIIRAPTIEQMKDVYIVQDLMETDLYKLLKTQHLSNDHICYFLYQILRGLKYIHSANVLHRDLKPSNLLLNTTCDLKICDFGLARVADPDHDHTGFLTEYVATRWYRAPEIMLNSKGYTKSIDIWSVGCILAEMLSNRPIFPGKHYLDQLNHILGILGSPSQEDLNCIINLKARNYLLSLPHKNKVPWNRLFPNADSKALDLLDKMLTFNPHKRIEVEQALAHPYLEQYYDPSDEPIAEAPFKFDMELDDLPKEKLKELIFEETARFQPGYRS
The target is the same in assay [9]. As to conditions: at 1 µM.
The target of assay [10] is Mitogen-activated protein kinase 3 (Homo sapiens) (UniProt P27361). As to conditions: at 0.1 µM.
Sequence of Mitogen-activated protein kinase 3 (Homo sapiens) (P27361 whole entry): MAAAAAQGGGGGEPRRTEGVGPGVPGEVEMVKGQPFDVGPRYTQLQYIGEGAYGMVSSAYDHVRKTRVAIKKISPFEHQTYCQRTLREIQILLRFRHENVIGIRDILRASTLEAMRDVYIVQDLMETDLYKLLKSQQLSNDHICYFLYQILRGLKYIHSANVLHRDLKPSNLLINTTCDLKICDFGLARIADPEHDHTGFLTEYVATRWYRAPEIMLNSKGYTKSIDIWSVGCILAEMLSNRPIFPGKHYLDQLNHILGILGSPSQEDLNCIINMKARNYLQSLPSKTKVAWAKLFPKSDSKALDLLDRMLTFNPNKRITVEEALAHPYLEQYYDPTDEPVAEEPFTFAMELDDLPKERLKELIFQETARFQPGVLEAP
Assay [11] has the same target. The following applies: at 1 µM.
For assay [12], the target named is SRSF protein kinase 3 (Homo sapiens) (UniProt Q9UPE1). As to conditions: at 0.1 µM.
Sequence of SRSF protein kinase 3 (Homo sapiens) (Q9UPE1 whole entry): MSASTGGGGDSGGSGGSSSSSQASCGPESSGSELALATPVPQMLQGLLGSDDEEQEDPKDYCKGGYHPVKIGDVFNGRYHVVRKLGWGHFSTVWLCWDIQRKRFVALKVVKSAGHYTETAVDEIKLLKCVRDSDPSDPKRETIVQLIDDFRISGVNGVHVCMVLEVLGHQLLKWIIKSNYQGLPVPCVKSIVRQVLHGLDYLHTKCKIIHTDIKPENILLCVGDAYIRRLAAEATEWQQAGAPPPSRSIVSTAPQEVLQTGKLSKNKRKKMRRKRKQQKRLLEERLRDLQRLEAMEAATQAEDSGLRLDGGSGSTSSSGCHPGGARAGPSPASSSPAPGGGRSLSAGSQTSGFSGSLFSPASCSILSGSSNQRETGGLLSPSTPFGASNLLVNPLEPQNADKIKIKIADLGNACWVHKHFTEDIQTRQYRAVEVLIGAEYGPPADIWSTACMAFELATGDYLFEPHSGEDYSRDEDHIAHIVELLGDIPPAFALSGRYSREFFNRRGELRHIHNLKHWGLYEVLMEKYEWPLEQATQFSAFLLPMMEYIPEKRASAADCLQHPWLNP
For assay [13] the target is unchanged. As to conditions: at 1 µM.
Assay [14] addresses Mitogen-activated protein kinase 14 (Homo sapiens) (UniProt Q16539). As to conditions: at 0.1 µM.
Assay [15] shares this target. The following applies: at 1 µM.
Assay [16] concerns the target Mitogen-activated protein kinase 11 (Homo sapiens) (UniProt Q15759). As to conditions: at 0.1 µM.
Assay [17] shares this target. As to conditions: at 1 µM.
The target in assay [18] is T2, Mitogen-activated protein kinase 13 (Homo sapiens) (UniProt O15264).
T2 sequence (whole entry): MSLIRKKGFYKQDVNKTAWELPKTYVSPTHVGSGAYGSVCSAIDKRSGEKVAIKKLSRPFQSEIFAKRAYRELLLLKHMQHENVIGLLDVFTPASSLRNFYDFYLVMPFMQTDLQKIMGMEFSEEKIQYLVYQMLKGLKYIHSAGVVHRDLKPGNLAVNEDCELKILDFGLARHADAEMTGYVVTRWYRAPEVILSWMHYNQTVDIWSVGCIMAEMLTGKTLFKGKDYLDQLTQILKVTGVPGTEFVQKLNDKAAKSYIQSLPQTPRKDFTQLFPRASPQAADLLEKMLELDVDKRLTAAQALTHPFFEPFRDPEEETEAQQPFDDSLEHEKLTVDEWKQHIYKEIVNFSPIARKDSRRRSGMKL
As to conditions: at 0.1 µM.

Assay [19] has as its target T2, Mitogen-activated protein kinase 13 (Homo sapiens). The following applies: at 1 µM.
In assay [20] the target is T3, Mitogen-activated protein kinase 12 (Homo sapiens) (UniProt P53778).
T3 sequence (whole entry): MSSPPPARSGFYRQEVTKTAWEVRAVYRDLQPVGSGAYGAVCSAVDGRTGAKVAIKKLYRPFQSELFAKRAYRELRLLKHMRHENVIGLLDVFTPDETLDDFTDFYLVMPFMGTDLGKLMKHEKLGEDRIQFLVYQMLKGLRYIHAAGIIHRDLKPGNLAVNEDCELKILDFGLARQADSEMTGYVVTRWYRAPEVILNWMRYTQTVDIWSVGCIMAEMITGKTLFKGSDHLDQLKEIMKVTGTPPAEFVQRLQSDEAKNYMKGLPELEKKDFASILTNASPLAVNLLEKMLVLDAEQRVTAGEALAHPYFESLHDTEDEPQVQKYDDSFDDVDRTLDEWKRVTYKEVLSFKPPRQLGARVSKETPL
The following applies: at 0.1 µM.

Sequence of Glycogen synthase kinase-3 beta (Homo sapiens) (P49841 whole entry, looked up): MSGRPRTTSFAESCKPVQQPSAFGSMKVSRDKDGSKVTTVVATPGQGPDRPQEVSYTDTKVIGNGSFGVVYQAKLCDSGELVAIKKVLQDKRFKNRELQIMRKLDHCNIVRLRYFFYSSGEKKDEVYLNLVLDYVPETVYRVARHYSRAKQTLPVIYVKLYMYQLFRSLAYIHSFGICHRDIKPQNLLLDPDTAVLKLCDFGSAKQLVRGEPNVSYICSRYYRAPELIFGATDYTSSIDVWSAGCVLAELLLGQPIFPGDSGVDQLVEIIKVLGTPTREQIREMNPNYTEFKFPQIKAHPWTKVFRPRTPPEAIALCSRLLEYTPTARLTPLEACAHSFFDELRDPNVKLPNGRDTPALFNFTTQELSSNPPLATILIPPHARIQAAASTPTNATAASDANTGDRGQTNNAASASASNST
Sequence of Homeodomain-interacting protein kinase 1 (Homo sapiens) (Q86Z02 whole entry, looked up): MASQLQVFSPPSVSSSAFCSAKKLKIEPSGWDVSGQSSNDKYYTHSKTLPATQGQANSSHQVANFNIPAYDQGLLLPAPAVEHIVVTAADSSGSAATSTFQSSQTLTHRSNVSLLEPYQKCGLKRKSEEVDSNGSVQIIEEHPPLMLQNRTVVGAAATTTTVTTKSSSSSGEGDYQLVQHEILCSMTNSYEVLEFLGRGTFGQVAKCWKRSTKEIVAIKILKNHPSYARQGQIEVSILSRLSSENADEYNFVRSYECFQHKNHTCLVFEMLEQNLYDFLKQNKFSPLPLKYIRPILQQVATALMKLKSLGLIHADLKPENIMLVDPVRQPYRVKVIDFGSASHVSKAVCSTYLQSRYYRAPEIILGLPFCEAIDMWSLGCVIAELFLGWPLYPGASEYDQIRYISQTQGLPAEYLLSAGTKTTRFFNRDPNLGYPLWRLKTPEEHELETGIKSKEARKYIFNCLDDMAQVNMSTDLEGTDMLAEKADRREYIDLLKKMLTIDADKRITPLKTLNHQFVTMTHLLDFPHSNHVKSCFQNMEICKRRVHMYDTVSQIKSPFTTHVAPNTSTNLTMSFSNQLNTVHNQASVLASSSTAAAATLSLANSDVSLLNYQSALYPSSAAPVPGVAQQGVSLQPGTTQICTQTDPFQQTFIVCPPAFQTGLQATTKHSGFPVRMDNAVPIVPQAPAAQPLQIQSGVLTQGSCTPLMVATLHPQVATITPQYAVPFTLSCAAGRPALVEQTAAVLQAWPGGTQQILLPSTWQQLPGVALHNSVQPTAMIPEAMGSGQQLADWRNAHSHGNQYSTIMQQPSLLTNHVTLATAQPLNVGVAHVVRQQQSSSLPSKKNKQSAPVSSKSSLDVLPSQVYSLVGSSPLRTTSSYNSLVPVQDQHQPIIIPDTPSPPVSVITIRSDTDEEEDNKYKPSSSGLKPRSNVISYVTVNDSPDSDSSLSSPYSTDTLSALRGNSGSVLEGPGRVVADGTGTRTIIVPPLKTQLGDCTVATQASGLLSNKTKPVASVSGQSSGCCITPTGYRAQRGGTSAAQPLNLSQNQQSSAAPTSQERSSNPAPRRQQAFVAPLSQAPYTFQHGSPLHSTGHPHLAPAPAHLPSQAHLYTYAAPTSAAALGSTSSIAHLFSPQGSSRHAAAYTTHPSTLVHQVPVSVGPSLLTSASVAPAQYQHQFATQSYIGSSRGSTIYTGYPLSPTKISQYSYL
Sequence of Mitogen-activated protein kinase 14 (Homo sapiens) (Q16539 whole entry): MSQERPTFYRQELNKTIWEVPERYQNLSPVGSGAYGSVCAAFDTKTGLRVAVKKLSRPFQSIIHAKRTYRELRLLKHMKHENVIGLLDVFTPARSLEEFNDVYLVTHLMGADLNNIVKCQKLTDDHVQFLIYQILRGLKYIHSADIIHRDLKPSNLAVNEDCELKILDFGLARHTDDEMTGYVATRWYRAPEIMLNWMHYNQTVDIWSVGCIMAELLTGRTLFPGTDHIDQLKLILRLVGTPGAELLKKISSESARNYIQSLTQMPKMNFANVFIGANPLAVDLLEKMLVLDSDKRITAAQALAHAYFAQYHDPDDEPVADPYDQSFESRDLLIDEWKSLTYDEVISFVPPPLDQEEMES
Sequence of Mitogen-activated protein kinase 11 (Homo sapiens) (Q15759 whole entry): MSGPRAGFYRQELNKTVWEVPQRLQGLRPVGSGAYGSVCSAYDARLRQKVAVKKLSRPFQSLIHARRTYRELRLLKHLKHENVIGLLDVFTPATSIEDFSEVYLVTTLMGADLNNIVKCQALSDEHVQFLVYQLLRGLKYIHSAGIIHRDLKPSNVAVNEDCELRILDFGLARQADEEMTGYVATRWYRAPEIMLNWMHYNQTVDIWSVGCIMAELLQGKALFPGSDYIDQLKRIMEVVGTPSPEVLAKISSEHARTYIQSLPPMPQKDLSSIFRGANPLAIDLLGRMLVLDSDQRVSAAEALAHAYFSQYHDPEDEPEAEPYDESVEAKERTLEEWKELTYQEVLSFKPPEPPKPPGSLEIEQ

What is called inhibition is the change of the read-out against control, counted positive when it falls. Take `c1cnn2ncc(-c3ccnc(NCCCN4CCOCC4)n3)c2c1`: the inhibition in [1] was 13%; in [2], -1.15%; in assay [3], 6.02%; in assay [4] it was -0.89%; in assay [5], 3.35%; in assay [6] it was 3.34%. Besides, the inhibition in assay [7] was 5.01%; in assay [8], 2.95%; in assay [9], 4.35%; in assay [10], 2.48%; in [11], 0.61%; in assay [12], -0.52%. The inhibition in [13] is -0.57%; in [14], 1.91%; in assay [15], 8.35%; in assay [16] it was 2.39%; in assay [17], 4.06%; in [18], -1.15%. Besides, the results for the inhibition in assay [19] and in assay [20] were 4.03% and -0.08%, respectively.
On to `COC(=O)Nc1nc2cc(Oc3ccc(NC(=O)Nc4ccccc4)cc3)ccc2[nH]1`, for which the inhibition was 8.21% in assay [1]; 0.47% in assay [2]; 2.14% in assay [3]; 3.11% in assay [4]; 2.22% in assay [5]; 3.28% in [6]. Moreover, the inhibition in [7] is 3%; in [8], 4.54%; in assay [9] it was 2.22%; in assay [10], 4.71%; in assay [11], 4.97%; in assay [12], -2.65%. The inhibition in assay [13] was 1.09%; in assay [14] it was 1.53%; in [15], 6.62%; in assay [16], 3.05%; in [17], 8.13%; in assay [18], -0.27%. For the same compound, the inhibition amounted to 1.34% in assay [19] and 3.43% in assay [20].
For the compound `CN1CCC(C(=O)Nc2n[nH]c3nc(-c4ccc(O)cc4)c(Br)cc23)CC1`, the inhibition in assay [2] is 2.86% and -1.65%; in assay [3] it was 20.1% and 19.3%; in [4] it was 0.89% and 1.06%; in assay [5], 5.87% and 4.37%; in assay [6] it was 5.88% and 4.7%; in assay [7], 16.6% and 13.9%. Further, the inhibition in assay [8] was 6.51% and 1.55%; in [9], 12.1% and 3.95%; in assay [10] it was 5.16% and 1.61%; in assay [11], 6.59% and 1.2%; in [12], -1.97% and -1.1%; in assay [13], -0.76% and -0.97%. In addition, the inhibition was 1.69% and 4.12% in assay [14]; 13% and 10.5% in assay [15]; 4.89% and 2.05% in assay [16]; 17.5% and 8.93% in assay [17]; 2.74% and 2.79% in assay [18]; 13.7% and 11.6% in assay [19]. Besides, in assay [20], the inhibition is 4.48% and 2.47%.
On to `Cc1nnc(-c2cccc(-c3ccc(C(=O)NCC4CC4)cc3)c2)o1`, for which the inhibition is 11.6% in [1]; 4.5% in assay [2]; 4.32% in [3]; 2.08% in assay [4]; -0.47% in assay [5]; 3.54% in assay [6]. Also, the inhibition is 6.68% in assay [7]; 2.73% in [8]; 5.62% in [9]; 5.36% in [10]; 6.64% in [11]; -1.05% in assay [12]. Moreover, the inhibition in assay [13] was -0.94%; in assay [14], 4.85%; in assay [15], 12.2%; in [16], 3.66%; in [17] it was 7.35%; in [18], 3.76%. Further, the figures for the inhibition in assay [19] and in [20] were 3.54% and 4.5%, respectively.
For `Fc1cccc(COc2ccc(Nc3ncncc3C#Cc3ccccc3)cc2Cl)c1`, the inhibition in assay [1] amounted to 6.26%; in [2], 3.88%; in [3] it was 4.2%; in assay [4] it was 1.31%; in [5] it was 1.7%; in assay [6] it was 2.97%. In addition, the inhibition in assay [7] is 7.96%; in assay [8], 5.17%; in assay [9] it was 4.95%; in assay [10], 4.94%; in [11], 5.53%; in assay [12], -0.87%. For the same compound, the inhibition in assay [13] is 0.58%; in assay [14] it was 6.33%; in assay [15], 11.6%; in assay [16] it was 3.77%; in assay [17], 8.28%; in assay [18], -1.02%. The inhibition in assay [19] amounted to 3.79%; in assay [20], 2.17%.
`COc1cc(Nc2ncc(-c3ccccc3)o2)cc(OC)c1`: the inhibition is 11.5% in assay [1]; 1.55% in assay [2]; 17.1% in assay [3]; 2.58% in assay [4]; 12.5% in [5]; 3.25% in assay [6]. In addition, the inhibition is 3.23% in assay [7]; 10.2% in [8]; 6.06% in assay [9]; 5.39% in assay [10]; 5.68% in [11]; -1.19% in assay [12]. Moreover, the inhibition in [13] stood at 1.14%; in assay [14], 6.3%; in assay [15], 5.68%; in assay [16], 2.87%; in assay [17], 5.59%; in [18] it was 5.24%. Besides, the results for the inhibition in [19] and in [20] were 4.13% and 3.61%, respectively.
On to `O=C1Nc2ccccc2/C1=C1\CCc2cc(O)ccc21`, for which the inhibition in assay [1] is 7.64%; in assay [2] it was -1.14%; in assay [3] it was 7.57%; in [4] it was 0.76%; in assay [5], 10.8%; in [6] it was 5.71%. Moreover, the inhibition in assay [7] was 9.88%; in assay [8], 5.77%; in [9], 6.56%; in [10] it was 5.82%; in assay [11], 4.54%; in [12] it was 0.01%. For the same compound, the inhibition was -0.36% in assay [13]; 4.38% in [14]; 7.01% in [15]; 4.9% in assay [16]; 5.91% in assay [17]; 3.43% in assay [18]. The results for the inhibition in assay [19] and in assay [20] were 6.56% and 4.33%, respectively.
On to `CNC(=O)c1ncccc1Nc1nc(Nc2cc3c(cc2OC)CCCN3C(=O)CN(C)C)nc2[nH]ccc12`, for which the inhibition in assay [1] amounted to 14.6%; in assay [2] it was 3.08%; in assay [3], 22.2%; in assay [4], 3.67%; in assay [5], 13.5%; in assay [6], 3.07%. Further, the inhibition in assay [7] is 9.19%; in assay [8] it was 3.01%; in assay [9] it was 6.21%; in assay [10], 2.44%; in assay [11] it was 1.38%; in [12], 0.37%. Further, the inhibition in [13] is 0.84%; in assay [14], 4.75%; in assay [15], 8.76%; in assay [16], 4.41%; in [17], 4.4%; in assay [18] it was 8.55%. Also, the inhibition in [19] worked out at 5.64%; in assay [20] it was 1.94%.
With `COc1cc2c(cc1Nc1nc(Nc3cccc(F)c3C(N)=O)c3cc[nH]c3n1)N(C(=O)CN1CCN(C(C)C)CC1)CC2`, the inhibition in [1] is 3.89%; in [2], 0.07%; in [3] it was 21.8%; in [4], 3.33%; in assay [5] it was 15.4%; in assay [6], 3.04%. The inhibition stood at 18.2% in assay [7]; 2.66% in assay [8]; 7.45% in assay [9]; 2.64% in assay [10]; 3.92% in [11]; 4.88% in assay [12]. Further, the inhibition came to 0.53% in assay [13]; 5.02% in assay [14]; 6.81% in assay [15]; 2.96% in assay [16]; 3.23% in [17]; 0.14% in assay [18]. Further, the figures for the inhibition in assay [19] and in [20] were 2.89% and 1.49%, respectively.
